The text below walks through data of ChEMBL document CHEMBL3988442, “University of Dundee, Small-Polar-MMV Screening Library” (2021).

In all, about 69,000 compounds went through this assay and about 420 (0.61%) showed an effect of 50% or more. The sample holds strong results, similar compounds and a random draw of the others, so the mix is not that of the screen.

The experiment addresses T1, Histidine--tRNA ligase (Leishmania infantum) (UniProt A4I591).
T1 sequence (whole entry): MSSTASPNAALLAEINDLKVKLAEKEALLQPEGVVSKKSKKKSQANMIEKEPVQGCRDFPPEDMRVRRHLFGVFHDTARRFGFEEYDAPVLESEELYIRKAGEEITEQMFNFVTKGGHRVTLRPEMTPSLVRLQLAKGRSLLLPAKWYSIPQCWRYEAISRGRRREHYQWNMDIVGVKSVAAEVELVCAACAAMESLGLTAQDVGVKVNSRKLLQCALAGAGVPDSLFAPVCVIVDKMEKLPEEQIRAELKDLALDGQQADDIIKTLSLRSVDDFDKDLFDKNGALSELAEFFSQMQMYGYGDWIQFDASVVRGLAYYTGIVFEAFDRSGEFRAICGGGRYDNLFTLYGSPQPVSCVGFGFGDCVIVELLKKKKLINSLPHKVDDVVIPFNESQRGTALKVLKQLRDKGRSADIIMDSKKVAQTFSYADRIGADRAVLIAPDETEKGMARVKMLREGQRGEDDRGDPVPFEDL
Kind of experiment: Leishmania infantum Histidine tRNA synthetase (LdHisRS). It counts as functional. Details: scale not given: in the data most compounds retested in dose-response had high values. Particulars: 30 µM.
For the molecule `O=C(CSc1ccccc1)N1C[C@H]2CC[C@@H]1CN(Cc1ccncc1)C2`, the Percent Effect was found to be 12.9%.
The value for `O=C(O)[C@]12CCCN(Cc3cccs3)C[C@H]1CN(c1ncccn1)C2` was 22.2%; that for `NC(=O)C1=NC2=NS(=O)(=O)c3ccccc3N2N1Cc1ccc(Cl)cc1` was 58.1%; that for `CC(CCc1ccccc1F)C(=O)NS(C)(=O)=O` (configuration not stated) was 16.9%.
The value for `CCCn1cc(NC(=O)c2cccnc2O)ccc1=O` was 17.1%.
The value for `O=C(NC1CCC1)[C@@H]1CCO[C@@H]2CCN(CCc3ccccc3)C[C@H]21` was 15.4%; that for `Cc1ccc(C)c(OC(C)C(=O)NCc2cccnc2)c1` (configuration not stated) was 0%; that for `NCC1Cc2cc(-c3nccc(N4CCC(O)CC4)n3)cc(F)c2O1` (configuration not stated) was 51.4%.
As for `O=C(c1cc(=O)n(-c2ccccc2)[nH]1)N1CCCC(c2ccn[nH]2)C1` (configuration not stated), the Percent Effect was found to be 59%.
For the molecule `COCC1CCN(C(=O)c2cc(-c3ccco3)nc3c(Cl)cccc23)C1` (configuration not stated), the Percent Effect is 11.7%.
With `CC(C)Cc1ccc(S(=O)(=O)Nc2ccc(=O)n(C)c2)cc1` the figure was 91%.
With `COC(=O)C1CCN(c2cc(C)nc(-c3ccncc3)n2)CC1` the figure was 37.6%; with `CN(Cc1ccsc1)C(=O)Nc1ccc(S(=O)(=O)N(C)C)cc1`, -30.3%; with `CS(=O)(=O)N1C[C@H](NC(=O)c2ccno2)[C@@H]2OCCC[C@@H]21`, 10%.
With `CCOc1nnc(CNC2CCCN(c3ccc(C)nn3)C2)s1` (configuration not stated) the figure was 54.8%; with `CN(C)C(=O)N1C[C@H](Oc2ccccn2)[C@H]2OCCC[C@H]21`, 8.74%.
Take `CC1=C(C#N)C(=O)NC(=O)/C1=C\c1c(C)nn(-c2ccc(C)cc2)c1O`: the Percent Effect was found to be 70.1%.
As to `CCNC(=O)N1CCc2ccc(NC(=O)NCc3ccsc3)cc21`, the Percent Effect was determined as 31.7%.
With `COc1ccccc1C1(CNCc2ccc(C#N)cc2)CCOCC1` the figure was 60.4%; with `CCc1ccccc1OCCN1CC[C@@]2(O)CCNC[C@H]2C1`, 15.8%; with `Cc1ccc(C(=O)N2CCO[C@H]3[C@H](OCc4ccccn4)CC[C@@H]32)o1`, 19.3%.
The value for `NC(=O)CN(Cc1ccc(Br)cc1)C(=O)c1ccccn1` was 7.29%; that for `CCOc1ccc2nc(CN3CCC(CN)C3)ccc2c1` (configuration not stated) was 52.2%.
As for `O=C1O[C@@H]2CN(S(=O)(=O)N3CCCC3)C[C@@H]2N1CCc1cccc(Cl)c1`, the Percent Effect is 7.29%.
The value for `CCCn1cc(-c2cc(-c3cnc(OC)nc3)c(C#N)c(N)n2)c(C)n1` was 16.4%.
For `FC(F)(F)c1ccc(-c2cc(NC3CCNCC3)nc3[nH]ccc23)nc1`, the Percent Effect was determined as 63.9%.
As for `O=C(CN1C[C@H]2C[C@H](OCc3ccccc3)C[C@H]2C1)N1CCOCC1`, the Percent Effect stood at 15.7%.
With `CC(C)N(C(=O)Cn1c(-c2ccco2)cc2cccnc21)C(C)C` the figure was 20.1%.
With `O=C1[C@H]2CN(C3CCOCC3)C[C@H]2CN1Cc1cccc(F)c1` the figure was 19.7%; with `CCc1cccc(OCCCN(C)C(=O)CN2CCNC2=O)c1`, 8.85%; with `Cc1ccncc1C(=O)N1C[C@H]2CN(CC3CCC3)C[C@@]2(C(=O)O)C1`, -1.64%.
With `Fc1cnc(N2CCC3(CC2)CC(OCc2cccnc2)CO3)nc1` (configuration not stated) the figure was 8.77%.
`CCCn1nc2c(cc1=O)CN(CC(=O)Nc1cc(C)no1)CC2`: the Percent Effect was 18.2%.
`Cc1ccc(C(=O)N2C[C@@H]3CCCO[C@@H]3[C@H](N(C)Cc3ccco3)C2)o1`: the Percent Effect is 3.23%.
With `Cc1cnc(C(=O)N2C[C@H]3CN(Cc4cccs4)C[C@H]3C2)cn1` the figure was -3.19%.
The value for `Cc1cccc(CN2C(=O)CC[C@@H]3[C@H]2CCN3Cc2ccc(F)cc2)n1` was 20.6%; that for `CCn1cc(C(=O)N2C[C@H]3C[C@H](Oc4ccccc4)C[C@H]3C2)cn1` was 11.5%; that for `O=C1CC(c2ccccc2F)c2c(n3ccsc3nc2=O)N1` (configuration not stated) was 11.7%.
Consider `NC(=O)c1cc(-c2cccc(C(=O)O)c2)cs1`, for which the Percent Effect stood at 15.8%.
The value for `Cn1nc2c(cc1=O)CN(Cc1nc(-c3cccnc3)no1)CC2` was 10.3%.
With `CCN(C(=O)c1nc2c(s1)CCCN2Cc1ccccc1)C(C)C` the figure was 74.4%; with `CN(C)C(=O)CCCn1ccc(NC(=O)NCc2cccc(F)c2)n1`, 2.08%; with `Cc1ccccc1CC(C)(C)NC(=O)c1cccc(OCC(N)=O)c1`, 50.6%.
Turning to `O=C([C@H]1C[C@@H]2[C@@H](C1)OCCN2CC1CC1)N1CCCC1`, the Percent Effect was 19.3%.
The value for `Cc1ncsc1CNc1cccc(OCCN2CCCC2)c1` was 25.2%; that for `O=C(CC1CC1)N[C@@H]1CN(Cc2ccoc2)C[C@@H]2CCCO[C@@H]21` was -31.4%; that for `COc1ccc(C2CC(=O)Nc3c2cnn3C)cc1` (configuration not stated) was 1.91%.
With `CC(=O)N1CCCCC[C@@H]2[C@@H]1[C@H](c1cccc(F)c1)CN2CCC(N)=O` the figure was 13%.
The value for `O=C(c1cnccn1)N1C[C@@H]2OCC(=O)N(CC3CCCCC3)[C@@H]2C1` was 25%; that for `COc1ccc(NC(=O)Cn2nc(C)c(C(C)=O)c2C)cc1` was 52.2%; that for `CN(C(=O)c1ccccc1NCC(=O)O)C(C1CC1)C1CC1` was -4.2%.
For the molecule `O=C1NC[C@@]2(C(=O)O)CN(Cc3ccc(Oc4ccccc4)cc3)C[C@@H]12`, the Percent Effect stood at 12.1%.
For `Cc1c(CS(C)(=O)=O)cccc1NC(=O)CC1CCCC1`, the Percent Effect came to 11.7%.
With `CCSc1ccc(NC(=O)N2CCCC2c2ccncc2)cn1` (configuration not stated) the figure was 1.65%; with `CNc1cc2c(nn1)CCN(C(=O)c1ccoc1)C2`, 10.7%.
With `Cc1ccc(N2CC[C@@H]3O[C@@H](COCc4cccnc4)CC[C@@H]32)nn1` the figure was 13.2%; with `Cc1ccccc1OCC1CCCN(c2cc(N)nc(N)n2)C1` (configuration not stated), 72.3%.
